# PI5P4Ka inh: inhibitors of human PI5P4K alpha | P48426 | AID 652105 | 330,000 compounds, 1.2% hits | PI5P4Kalpha enzyme, ADP-Glo luminescence, 60 min; hits give low values | max response, %; active = max response of -50% or lower; inconclusive = between -30% and -50%; inactive = -30% or higher; note: value at the top dose of about 77 µM; % is set by controls: 0 for no effect and ±100 for the full control effect
# Target sequence (P48426 whole entry, looked up): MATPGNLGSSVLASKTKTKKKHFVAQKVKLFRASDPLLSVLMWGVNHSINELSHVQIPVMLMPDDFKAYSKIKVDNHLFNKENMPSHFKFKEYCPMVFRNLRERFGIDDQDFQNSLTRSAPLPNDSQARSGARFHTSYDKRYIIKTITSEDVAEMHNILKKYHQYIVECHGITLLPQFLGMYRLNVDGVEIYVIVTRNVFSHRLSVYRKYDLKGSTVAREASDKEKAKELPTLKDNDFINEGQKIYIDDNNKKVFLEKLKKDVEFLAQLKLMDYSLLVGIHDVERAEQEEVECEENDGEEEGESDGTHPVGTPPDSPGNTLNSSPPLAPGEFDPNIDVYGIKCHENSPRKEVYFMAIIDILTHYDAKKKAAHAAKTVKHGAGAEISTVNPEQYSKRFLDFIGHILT
#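 PI5P4Kalpha ADP-Glo assay; 5 microM ATP final; 60 min RT reaction; HEPES pH 7.4/EGTA/CHAPS, 5% DMSO; controls lacking substrate or enzyme; luminescent end-point.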
# JMJD2A Tudor: blocks the human JMJD2A Tudor domain | AlphaScreen JMJD2A-Tudor / H3K4me3 peptide binding | Potency, µM (highest dose often 114 µM), for inactives: at the highest dose activity change, negative = inhibition, most hits filed as inhibitors | 390,000 compounds, 4.4% hits; note: potency is the fitted concentration of half-maximal effect; % is set by controls: 0 for no effect and ±100 for the full control effect; nearly all actives have a fitted effect of over 50% in size
# PLK1 PBD inh: PLK1 (human) polo-box domain binding inhibition. P53350. Plk1 PBD binding of FITC phosphopeptide, fluorescence polarization. Potency, µM, without a hit: max response, negative = inhibition, actives largely listed as inhibitors. 360,000 compounds, 2.8% hits. AID 720504; note: potency is the fitted concentration of half-maximal effect; series mostly up to about 57 µM; % is set by controls: 0 for no effect and ±100 for the full control effect; nearly all actives have a fitted effect of over 65% in size
# BAZ2B inh: blocks human BAZ2B; Potency, µM (series often up to 114 µM), for the others: at the highest dose activity change, negative = inhibition, usual class: inhibitors; 360,000 compounds, 4.4% hits; AlphaScreen BAZ2B-H3K14Ac peptide displacement; AID 504333; note: potency is the fitted concentration of half-maximal effect; % is set by controls: 0 for no effect and ±100 for the full control effect; nearly all actives have a fitted effect of over 60% in size
#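 Multi-concentration screen (max 110 uM) measuring displacement of acetylated histone H3 peptide from BAZ2B by AlphaScreen, using 50 nM protein, 50 nM peptide and 10 ug/mL streptavidin donor plus Ni-chelate acceptor beads.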
# G9a inh: G9a (human) methyltransferase inhibition; Q96KQ7; G9a H3K9 monomethylation, AlphaScreen, 2 h; Potency, µM (doses to about 102 µM), for the others: top-dose activity, negative = inhibition, most hits filed as inhibitors; 350,000 compounds, 8.8% hits; note: potency is the fitted concentration of half-maximal effect; % is set by controls: 0 for no effect and ±100 for the full control effect; nearly all actives have a fitted effect of over 75% in size
#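 Compounds were preincubated with 20 nM G9a for 15 min, after which biotinylated H3K9 peptide (500 nM) and SAM (20 uM) started a 2 h room-temperature reaction. Monomethylated product was quantified by antibody-based AlphaScreen chemiluminescence.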
# HP1b chromo inh: inhibitors of HP1-beta chromodomain binding to methylated histone tails | 390,000 compounds, 0.56% hits | Potency, µM (doses to about 114 µM), without a hit: top-dose activity change, negative = inhibition, hits mostly inhibitors | P83916 | AlphaScreen HP1-beta / biotin-H3K9me3 peptide binding | AID 540317; note: potency is the fitted concentration of half-maximal effect; nearly all actives have a fitted effect of over 70% in size
# Target sequence (P83916 whole entry, looked up): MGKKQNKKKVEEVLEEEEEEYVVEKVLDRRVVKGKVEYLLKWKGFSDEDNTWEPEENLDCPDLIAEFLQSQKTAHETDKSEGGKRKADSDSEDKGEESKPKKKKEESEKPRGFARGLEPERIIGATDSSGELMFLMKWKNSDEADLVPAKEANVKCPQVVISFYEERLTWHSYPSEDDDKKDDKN
#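 AlphaScreen: HP1-beta (50 nM) preformed 30 min with biotin-H3(1-18)K9me3 peptide (50 nM) in PBS pH 7.4, 0.01% Tween-20. Compound added for 30 min at RT, then streptavidin donor/nickel chelate acceptor beads (10 ug/mL) for 30 min.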
# Active calls of the source: *; ? = inconclusive; . = no result given; [ ] = another dose, or the depositor's remark. Sampled rows, rich in hits. Any-hit rate of the full collection: about 12%. Unless noted, calls come from the whole dose curve; as a rule, active = well fitted curve in the direction sought with a large enough effect; inconclusive = small, poorly fitted or top-dose-only effect, or another doubt; inactive = no such curve, though single readings can be large; an effect the other way counts as inactive or inconclusive.
SMILES,PI5P4Ka inh,JMJD2A Tudor,PLK1 PBD inh,BAZ2B inh,G9a inh,HP1b chromo inh
COc1ccc(NC(=O)C2CCC(CNS(=O)(=O)c3ccc(Br)s3)CC2)c(OC)c1 (stereo not drawn),.,-4%,.,2%,-37%[59 µM],10%
Cc1cccc(N2CC(C(=O)NC3CCCCCC3)CC2=O)c1C (stereo not drawn),1,-4%,1%,.,.,43%
O=C(CSc1cn(CC(=O)N2CCCCC2)c2ccccc12)NCc1ccccc1,.,-8%,.,-17%,-37%[59 µM],35%
CCc1ccc(NC(=O)c2ccc3c(c2)c(C)c(C)n3Cc2ccccc2)cc1,.,-31%,.,-14%,-8%[59 µM],11%
Cc1cccc(-n2cc3c(=O)n(C)c(=O)n(C)c3c2)c1,-7,-17%,-20%,?,.,20%
CN(C)[C@H]1C(=O)C(C(=O)NCN2CCCC2)=C(O)[C@]2(O)C(=O)C3=C(O)c4c(O)cccc4[C@@](C)(O)[C@H]3C[C@@H]12,.,.,.,.,7.9µM*,.
Cc1ccc(S(=O)(=O)N(Cc2n[nH]c(=S)n2-c2ccccc2)c2ccccc2)cc1,2,-28%,-12%,?,.,24%
NC(=S)N/N=C1\CC(c2ccc3c(c2)OCCO3)Oc2ccc(F)cc21 (stereo not drawn),-1,-17%,-3%,-19%,7%,-4%
COc1ccc(CN(CCC(c2ccc3c(c2)OCO3)c2ccccc2OC)C(C)=O)cc1 (stereo not drawn),.,?,.,?,?,-6%
O=C1C2CC=C(Cl)CC2C(=O)N1CN(Cc1ccco1)CN1C(=O)C2CC=C(Cl)CC2C1=O (stereo not drawn),0,-25%,-13%,50µM*,50µM*,32%
C=CCNC(=O)C(=O)NCCOc1ccccc1Cl,3,6%,-2%,11%,-11%[59 µM],38%
CC(C)c1cnc2c(c1SCc1ccc([N+](=O)[O-])cc1)c(=O)n(C)c(=O)n2C,.,-19%,.,-32%,?,24%[57 µM]
C/C(=N\Nc1ccc(F)cc1F)c1ccc(F)cc1,.,.,.,-1%,10%[0.501 µM],.
Cc1ccc(N[S+](=O)([O-])c2cc3c(cc2CCc2ccccc2)NC(=O)CO3)cc1C,.,-7%,.,.,.,.
O=C(NC1CCCCCC1)c1cc2c(Cl)nc3ccccc3c2s1,.,-13%,.,-2%,-29%[59 µM],34%
Cc1c(C=O)c2ccccn2c1C(=O)c1cccs1,0,-1%,-7%,-26%,50µM*,33%
Cc1ccc(/C=N/n2c(-c3ccc(Cl)cc3)n[nH]c2=S)s1,-2,?,?,1%,?,22%
CC1(C(=O)Nc2cccc(OC(F)(F)F)c2)Cc2c(-c3cccc(C(N)=O)c3)ccnc2O1 (stereo not drawn),3,.,5%,.,.,.
CCSC(=O)N=Nc1ccc(O)cc1,?,56µM*,27µM*,.,.,?
CC1CCc2c(sc(NC(=O)c3cc4nc(-c5ccc(Cl)cc5)cc(C(F)(F)F)n4n3)c2C#N)C1 (stereo not drawn),.,-4%,.,-15%,1%[59 µM],37%
COCCCNC(=O)CCCCn1c(=O)c2ccccc2n(CC(=O)Nc2ccc(C)cc2C)c1=O,.,-16%,.,-5%,4%[59 µM],32%
O=S(=O)(Nc1ccc(-c2cn3c(n2)SCC3)cc1)c1cccs1,-25,-31%,?,-27%,35µM*,2%
O=C(O)c1ccc(/C=N/NC(=O)C(O)(c2ccccc2)c2ccccc2)cc1,-1,-5%,5%,-16%,?,31%
O=C(NNS(=O)(=O)c1ccccc1[N+](=O)[O-])c1ccc(O)cc1,-7,5.6µM*,24µM*,50µM*,?,?
CNC(=S)N(CCc1c(C)[nH]c2ccc(C)cc12)Cc1cccnc1,-4,-28%,5%,?,79µM*,9%
SMILES,PI5P4Ka inh,JMJD2A Tudor,PLK1 PBD inh,BAZ2B inh,G9a inh,HP1b chromo inh
CCOc1c(Br)cc(C(=O)Nc2cccc(S(=O)(=O)N3CCOCC3)c2)cc1OC,-5,.,-2%,.,.,.
CSCc1nnc(NC(=O)c2ccc(S(=O)(=O)N(CC(C)C)CC(C)C)cc2)o1,.,.,.,-35%,-3%[59 µM],.
CCOC(=O)Cc1csc(NS(=O)(=O)c2ccc(Br)cc2)n1,-8,-3%,0%,-11%,-47%,31%
CCOC(=O)C1=C(C)N(c2ccccc2)C(=O)/C1=C\c1cccs1,2,?,0%,10µM*,?,28µM*
[O-]/C(=C(\C(=S)Nc1ccc(SC(F)F)cc1)[n+]1ccccc1)c1cc(Cl)ccc1Cl,-2,?,-10%,?,35µM*,-18%
COc1ccc(Cl)cc1NC(=S)N(Cc1ccc(C(=O)O)cc1)Cc1ccc(OC)c(OC)c1,-10,-21%,?,-15%,28µM*,-6%
O=C(c1ccc2c(c1)N(Cc1ccccc1)C(=O)c1ccccc1S2=O)N1CCC(Cc2ccccc2)CC1 (stereo not drawn),.,-25%,.,-22%,-20%[59 µM],20%
Cc1cc(C(c2ccc(C)o2)c2ccc(C)o2)c(O)c([N+](=O)[O-])c1,-10,40µM*,-16%,45µM*,35µM*,16µM*
Cc1cc(C)c(S(=O)(=O)N2CCN(C(=O)CN3C(=O)NC4(CCCC4)C3=O)CC2)c(C)c1,5,3%,-2%,-10%,19%,15%
O=C(CSc1oc(-c2ccco2)nc1S(=O)(=O)c1ccc(Cl)cc1)NCC1CCCO1 (stereo not drawn),.,?,?,-1%,45µM*,2%
O=C(O)/C=C/C(=O)N1CCN(c2ccc(F)cc2)CC1,-13,-73%,19µM*,-25%,50µM*,-13%
COc1ccc(C)cc1NC(=O)CCNC(=O)Cn1cnc2ccccc2c1=O,0,-16%,-7%,0%,0%,30%
CC(C(=O)N(C)C1CCS(=O)(=O)C1)N1C(=O)/C(=C/c2cccs2)SC1=S (stereo not drawn),-1,?,-5%,-33%[57.1 µM],-69%,8%
COc1ccc2[nH]c(C(=O)NCCCn3ccnc3)cc2c1,-15,-13%,1%,-28%,50µM*,17%
Cc1ccc(C2=Nc3ccccc3N(C(=O)c3ccccc3)C(C)C2)cc1 (stereo not drawn),-6,?,30µM*,-35%,-6%,?
C/C(=N\NC(=S)Nc1cccc(C)c1)c1cc2ccccc2o1,1,25µM*,-23%,?,35µM*,?
Cc1cccc([C@H]2[C@@H]3C=CC(C)C[C@@H]3C(=O)N2Cc2ccccc2)c1 (stereo partly drawn),.,.,.,.,36%,.
O=C1OC(c2cccs2)=N/C1=C\c1ccc(-c2cccc(Cl)c2)o1,.,-29%,3%,?,35µM*,8%
Cc1csc(NC(=O)CSc2nnc(Cc3cccn3C)n2CCc2ccccc2)n1,-17,35µM*,?,?,45µM*,?
O=c1c(-c2ccc(F)cc2)nc2cnc(N3CCOCC3)nc2n1C1CC1,.,.,.,.,11%[0.501 µM],.
Cc1ccc2nc(N3C(=O)C(O)=C(C(=O)c4ccc(C)o4)C3c3ccco3)sc2c1 (stereo not drawn),?,50µM*,?,50µM*,?,-12%
Cc1ccc(NC(=O)CSc2nc(-c3ccccc3Cl)nc3cc(=O)[nH]n23)c(C)c1,.,-13%,.,89µM*,-8%[59 µM],3%
COc1cccc(-c2csc(Nc3ccc(Oc4ccccc4)cc3)n2)c1,8,.,-2%,.,.,.
CCCN(C(=O)Cn1nc(C)c([N+](=O)[O-])c1C)c1c(N)n(Cc2ccccc2)c(=O)[nH]c1=O,-17,-3%,-2%,9%,45µM*,21%
O=c1cc(CSc2nnc3ccccn23)c2c(ccc3ccccc32)o1,-9,-4%,42µM*,-1%,?,24%
Cc1ccc2c(c1)N(CC(=O)Nc1ccccc1C(F)(F)F)C(=O)c1cccnc1O2,.,-4%,.,4%,-8%[59 µM],11%
CC(Sc1nnc(-c2cc3ccccc3o2)n1-c1ccccc1)C(=O)O (stereo not drawn),-19,-18%,-1%,6%,8.9µM*,30%

# Screens: PubChem, National Center for Advancing Translational Sciences (NCATS)
